Results: PubChem BioAssay (NCI)
The panel holds about 83,000 compounds, 20% with a hit somewhere; the sample as a whole holds those more often.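 Cell lines were cultured in 96-well plates, exposed to a single compound concentration, and assessed for percent growth 48 hours later.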 Unmarked numbers belong to inactive results. Activity calls are given as the source filed them. How the source made its calls: active means growth percent below 10; inactive means the rest.

Assays:
Experiment in all cases: NCI-60 one-dose screen, 48 h (100 = growth as untreated, 0 = no growth, -100 = all killed)
Conditions in all cases: 10 µM unless noted
SK-MEL-2 melanoma = tested on: SK-MEL-2 melanoma
EKVX NSCLC = tested on: EKVX NSCLC
SN12C renal = tested on: SN12C renal
UO-31 renal = tested on: UO-31 renal
TK-10 renal = tested on: TK-10 renal
ACHN renal = tested on: ACHN renal
CAKI-1 renal = tested on: CAKI-1 renal
CCRF-CEM leukemia = tested on: CCRF-CEM leukemia
MOLT-4 leukemia = tested on: MOLT-4 leukemia
SR leukemia = tested on: SR leukemia
RPMI-8226 leukemia = tested on: RPMI-8226 leukemia
OVCAR-8 ovarian = tested on: OVCAR-8 ovarian
OVCAR-4 ovarian = tested on: OVCAR-4 ovarian
SK-OV-3 ovarian = tested on: SK-OV-3 ovarian
IGROV1 ovarian = tested on: IGROV1 ovarian
OVCAR-3 ovarian = tested on: OVCAR-3 ovarian
HS 578T breast = tested on: HS 578T breast
NCI/ADR-RES ovarian = tested on: NCI/ADR-RES ovarian
OVCAR-5 ovarian = tested on: OVCAR-5 ovarian

SMILES	growth (SK-MEL-2 melanoma)	growth (EKVX NSCLC)	growth (SN12C renal)	growth (UO-31 renal)	growth (TK-10 renal)	growth (ACHN renal)	growth (CAKI-1 renal)	growth (CCRF-CEM leukemia)	growth (MOLT-4 leukemia)	growth (SR leukemia)	growth (RPMI-8226 leukemia)	growth (OVCAR-8 ovarian)	growth (OVCAR-4 ovarian)	growth (SK-OV-3 ovarian)	growth (IGROV1 ovarian)	growth (OVCAR-3 ovarian)	growth (HS 578T breast)	growth (NCI/ADR-RES ovarian)	growth (OVCAR-5 ovarian)
O=C(Cc1ccc(/C=C/C(=O)c2ncc[nH]2)cc1)Nc1ccc(C(F)(F)F)cc1	100%	71.8%	29.5%	-41.7% (active)	87.5%	56%	68.7%	-9.03% (active)	6.36% (active)	0.627% (active)	-38.2% (active)	-2.81% (active)	51.1%	73.3%	23.7%	1.88% (active)	36.1%	60.3%	–
C#CCNC(=O)[C@H](Cc1ccccc1)NC(=O)[C@]12CC[C@@H](C(=C)C)[C@@H]1[C@H]1CC[C@@H]3[C@@]4(C)Cc5c([nH]c6ccccc56)C(C)(C)[C@@H]4CC[C@@]3(C)[C@]1(C)CC2	95.5%	94%	93.6%	90.3%	90.4%	94.8%	86.8%	91.6%	93.7%	88.5%	82.9%	96.5%	108%	95.4%	110%	96.5%	113%	97.2%	95.8%
Nc1c(Cl)cc([N+](=O)[O-])cc1Br	121%	89.1%	97%	90%	115%	112%	85.4%	104%	105%	99.5%	86.8%	93.9%	102%	110%	114%	102%	105%	95%	103%
O=C1c2ccccc2-c2c1c1c(NCCCO)nc3ccccc3c1n2Cc1ccccc1	48.5%	17.8%	18.6%	-40.9% (active)	-20.2% (active)	50.1%	33.9%	36%	16.9%	5.22% (active)	46.2%	25.9%	10.7%	23.8%	15.7%	14.4%	–	3.37% (active)	45.6%
CCSc1ccc2c(c1)N(CCCN1CCN(C)CC1)c1ccccc1S2	69%	59.3%	57.6%	9.67% (active)	55.6%	43.5%	50%	27.9%	18.5%	-15% (active)	32.1%	76.3%	61.2%	78.7%	–	58.2%	61.4%	60.8%	70%
N#CC1=C(N)Oc2c(ccc3ccccc23)C1c1ccc([N+](=O)[O-])cc1 (stereo unspecified)	86%	76.9%	90.4%	54.7%	145%	90.3%	41.6%	66.9%	58.6%	20.2%	89.5%	93.3%	90.8%	80%	50.4%	76.5%	87.5%	52.8%	95.7%
CCCCCCOc1ccc(/C=N/Nc2cc(C)nc3ccc(Br)cc23)cc1	-14% (active)	-21.2% (active)	-88.9% (active)	-97.5% (active)	-85.7% (active)	-98.3% (active)	-72.4% (active)	-23.3% (active)	-51.4% (active)	-32.2% (active)	–	-36.1% (active)	-88.5% (active)	101%	-85.3% (active)	-91.6% (active)	-40.4% (active)	-67.1% (active)	-92.7% (active)
O=C(CCN1CCCC1)Nc1ccc2c(Nc3ccccc3)c3ccccc3nc2c1	41.4%	59.3%	13.3%	-28.3% (active)	1.74% (active)	1.77% (active)	-11.9% (active)	-8.84% (active)	-4.75% (active)	-14.9% (active)	-27.3% (active)	7.5% (active)	-4.97% (active)	23.8%	13.5%	-25% (active)	32.2%	47.1%	20%
N#Cc1c(Nc2ccccc2)nn2cc(-c3nc4ccccc4s3)c(N)nc12	97.5%	71.9%	89.6%	83.4%	107%	59%	82.6%	79.2%	93.7%	74.3%	91.9%	70.7%	-13.7% (active)	90.2%	65.5%	97%	64.3%	50.6%	88.5%
COc1ccc(/C(C)=N/NC(=O)CSc2nc3ccccc3c(=O)n2Cc2ccc(S(N)(=O)=O)cc2)c(OC)c1	115%	89.9%	100%	80%	108%	105%	89.9%	104%	97.9%	95.6%	116%	100%	101%	114%	104%	111%	102%	100%	99%
Cc1cc(C)n(Nc2nc3ccccc3[nH]c2=O)c(=O)c1C#N	108%	88.2%	89.8%	78.8%	111%	94.1%	89.9%	109%	96.7%	82.5%	–	97.7%	93.4%	96.9%	94.8%	101%	92.7%	101%	99.7%
COC(=O)C(c1ccccc1)C(CC(=O)c1ccccc1)c1ccccc1 (stereo unspecified)	85.5%	58.3%	102%	75%	92.4%	86.6%	74.8%	84.7%	71%	87.5%	71.1%	102%	–	31.8%	83.3%	81.3%	102%	83.5%	93.3%
CNC(=O)NCC1OC(n2cnc3c(NC(=O)Nc4ccccc4)ncnc32)C(O[Si](C)(C)C(C)(C)C)C1O[Si](C)(C)C(C)(C)C (stereo unspecified)	56.7%	23.4%	-79.3% (active)	48.3%	34.2%	20.5%	59.5%	42.6%	24.1%	-22.1% (active)	20.2%	32.9%	29.6%	77.5%	52.5%	-28.7% (active)	61%	31%	69.2%
COc1ccccc1C(C[N+](=O)[O-])c1c(-c2ccccc2)[nH]c2cc(C)ccc12 (stereo unspecified)	62.8%	71.7%	77.9%	57.2%	118%	73.4%	38.1%	54.4%	53%	24.2%	61.5%	75.3%	81.7%	88.6%	53.6%	76.1%	83%	50.1%	–
O=C(N=Nc1c(O)[nH]c2ccc(F)cc12)c1cc2ccccc2[nH]1	91%	89%	91.2%	76.2%	106%	100%	80.7%	99.5%	99.2%	95.1%	92%	97.2%	99.9%	110%	79.3%	101%	101%	100%	–
COc1cc2c(cc1[N+](=O)[O-])-c1ccc([N+](=O)[O-])cc1/C2=N\O	92.6%	76.7%	91.1%	67.6%	78.9%	72.5%	83.4%	78.2%	83.3%	62%	84%	80.1%	79.6%	96.4%	97.3%	104%	89%	77.1%	102%
